The campaign covered roughly 52,000 compounds. About 1,700 (3.3%) were called active. The list comes from a sample in which actives are over-represented; it also holds similar structures and randomly drawn compounds. A number with no mark means an inactive call. No stated cut-off is given here; in the data, active means survival mostly below about 52% (no sharp cut-off); inactive means mostly above about 56%.
system: Wild type; assay: S. aureus survival, RN4220 and DeltatarO strains – OD600, teichoic acid synthesis inhibitors, primary screen (AID 463173); conditions: S. aureus RN4220 wild type/DeltatarO growth, OD600, 18 h, active compounds read low, screened at 18.75 µg/mL (by protocol)

| Structure (SMILES) | survival |
| --- | --- |
| CCOc1cc(CNC(=O)C(NS(=O)(=O)c2cccs2)C(C)C)cc(OCC)c1OCC (centres undefined) | 65% |
| COc1ccc(C(=O)/C=C/c2cn(CC(O)CN3CCCCCC3)c3ccccc23)cc1OC (centres undefined) | 96% |
| COc1ccc(S(=O)(=O)N(CCc2ccccc2)CC(=O)NCc2ccc(C)cc2)cc1 | 67% |
| CCCNC(=O)CSc1nc(-c2ccccc2)cc(C(F)(F)F)n1 | 112% |
| O=C(CSc1nnc(CNC(=O)c2ccccc2F)n1-c1ccccc1)Nc1ccccc1F | 66% |
| Cc1ccc(S(=O)(=O)NCC2CCC(C(=O)NCc3ccc(F)cc3)CC2)cc1 (centres undefined) | 75% |
| Cn1c(COc2ccccc2C(C)(C)C)nc2ccccc21 | -17% (active) |
| CCOC(=O)c1c(NC(=O)COc2cc(C)ccc2C(C)C)sc(C)c1C | 67% |
| Cc1ccc(-n2nc3c(=O)n(C(C)C(=O)NCc4ccc(OC(C)C)cc4)nc(C)c3c2C)cc1 (centres undefined) | 93% |
| COc1ccccc1CNC(=O)CCS(=O)(=O)c1ccc2c(c1)CC(C)N2C(=O)C1CC1 (centres undefined) | 0% (active) |
| CCCn1cnc2cc(NCc3ccccc3OCC)ccc21 | 61% |
| CCc1ccccc1N1CC(c2nc3ccccc3n2CC(C)C)CC1=O (centres undefined) | 91% |
| CCC(C)n1c(SCC(=O)Nc2ccccc2C(=O)OC)nc2ccsc2c1=O (centres undefined) | -1% (active) |
| Cc1ccccc1NC(=O)Cn1cc(S(=O)(=O)c2ccccc2)c(=O)c2ccccc21 | 105% |
| CN1CC2(C)CN(C(=O)c3ccccc3Cl)CC(C)(C1)C2 | 112% |
| CCN(C(=O)Cc1nc(-c2ccc(OC)cc2)no1)c1cccc(Cl)c1 | 84% |
| Cc1ncc(CO)c2c1Oc1nc(-c3ccc(Cl)cc3)nc(SCC(=O)N3CCCCC3)c1C2 | 79% |
| Cc1cccc(N2CCN(C(=O)c3cn(CC(C)C)c(=O)c4c3c3ccccc3n4C)CC2)c1C | 89% |
| COc1cc2nc(NC(=O)c3ccc(S(=O)(=O)N4CCOCC4)cc3)sc2cc1OC | 79% |
| COc1ccc(-c2cn3c(n2)sc2cc(C(=O)NC4CCCc5ccccc54)ccc23)cc1 (centres undefined) | 78% |
| O=C(CSc1ncccn1)NCCC1=CCCCC1 | 112% |
| Cc1ccc(NC(=O)CN2C(=O)CSc3ccc(S(=O)(=O)N4CCCC4)cc32)c(C)c1 | 98% |
| CCCCc1nc2ccccc2n1CC(=O)N(COCC)c1c(C)cccc1CC | -1% (active) |
| CCCCN1CC(c2nc3ccccc3n2CCCCOc2ccccc2C)CC1=O (centres undefined) | 15% (active) |

| Structure (SMILES) | survival |
| --- | --- |
| O=C(Nc1ccc(C(=O)N2CCN(c3ccccc3)CC2)cc1)c1nsc2ccccc12 | -3% (active) |
| Cc1ccc(CN(Cc2ccco2)C(=O)COc2ccccc2C)cc1 | 83% |
| CCCCCOc1ccc(Cn2c(=O)oc3ccccc32)cc1 | 120% |
| Cc1cccc(CNS(=O)(=O)c2ccc3[nH]c(=O)ccc3c2)c1 | 124% |
| CCOc1ccc(N=C(c2ccccc2)N2CCOCC2)cc1 | 99% |
| O=C(O)C1CCN(C(=O)c2ccc(-c3ccccc3)cc2)CC1 | 116% |
| CCc1ccc2occ(CC(=O)N(Cc3ccccc3)C3CCS(=O)(=O)C3)c2c1 (centres undefined) | 77% |
| Fc1ccccc1Nc1ncnc2c1nc1n2CCCCC1 | 74% |
| CCOc1ccccc1C(=O)N(Cc1cc(OC)c(OC)c(OC)c1)c1ccccn1 | 82% |
| COc1ccc(-c2c3c(=O)n(C)c(=O)n(C)c3c3c(-c4ccccc4)nc4ccccc4n23)cc1 | 64% |
| CC1=CC(C)(C)N(C(=O)Cc2ccccc2)c2ccccc21 | 126% |
| CCOc1ccc(C(=O)CSc2nnc3cc(C)c4ccccc4n23)cc1 | 85% |
| O=C(NCc1cccs1)c1nn(-c2ccccc2Cl)nc1CO | 116% |
| CCc1ccc(CN(Cc2ccco2)C(=O)COc2ccccc2Cl)cc1 | 85% |
| O=C(Nc1ccc(-c2nc3ccccc3s2)c(O)c1)c1ccc(Br)cc1 | 85% |
| COc1ccc(CNS(=O)(=O)c2ccc(-c3cc(C(F)(F)F)on3)s2)cc1OC | 133% |
| Cc1ccc(-c2nnc(Nc3ccc(Br)cc3)c3ccccc23)cc1S(=O)(=O)N1CCCCC1 | 89% |
| CC(NC(=O)CN1C(=O)c2cccnc2Oc2ccc(Cl)cc21)c1ccccc1 (centres undefined) | 74% |
| COc1ccc(-c2cc(C(F)(F)F)n3nc(C(=O)NCC45CC6CC(CC(C6)C4)C5)cc3n2)cc1 | 62% |
| COc1ccc(NC(=O)CSc2nc3ccccc3nc2N2CCCCC2)cc1 | 7% (active) |
| Cc1cc(C)cc(NS(=O)(=O)c2ccc3c(c2)NC(=O)C(C)S3)c1 (centres undefined) | 12% (active) |
| Cc1nc(N2CCOCC2)c2c(C(=O)N3CCN(c4cccc(C(F)(F)F)c4)CC3)c(C)oc2n1 | 79% |
| CCOc1ccccc1Nc1sc(C(=O)c2ccc(Cl)cc2)c(N)c1S(=O)(=O)c1ccccc1 | 19% |
| O=C(Nc1cccc(C(F)(F)F)c1)C1CCN(S(=O)(=O)c2cccs2)CC1 | 92% |

| Structure (SMILES) | survival |
| --- | --- |
| Cc1cc(OCCn2c(C3CC(=O)N(Cc4ccc(F)cc4)C3)nc3ccccc32)ccc1Cl (centres undefined) | -15% (active) |
| O=C(CSc1nc2ncccc2o1)Nc1ccc(Cl)cc1F | 81% |
| Cc1cccc(-c2nc(SCC(=O)NCC3CCCO3)c3c(=O)n(C)c(=O)n(C)c3n2)c1 (centres undefined) | 128% |
| Cc1ccc(Cl)cc1N1CCN(C(=O)c2cc3c(=O)oc4ccccc4c3s2)CC1 | 71% |
| CCCn1c(NCc2ccccc2F)nc2ccccc21 | 89% |
| CCOC(=O)c1c(Nc2cc(C)cc(C)c2)nnc(-c2ccccc2)c1-c1ccccc1 | 38% |
| CC(C)(C)OC(=O)N1CCC(c2c(C(=O)N3CCN(c4ccccn4)CC3)cnn2-c2ccccc2Cl)CC1 | 53% |
| CC(C)c1ccc(NC(=O)CN2C(=O)CSc3ccc(S(=O)(=O)N4CCCC4)cc32)cc1 | 91% |
| COC(=O)c1ccc(Cl)cc1NC(=O)N(Cc1ccc(OC)cc1)C1CCN(C(C)=O)CC1 | -6% (active) |
| COc1cc(C(=O)n2nc(C)c(Sc3ccc(Cl)cc3)c2C)cc(OC)c1OC | 47% |
| O=C(Nc1ccc(F)c(Cl)c1)C1CCN(S(=O)(=O)c2ccc3c(c2)CCCN3C(=O)C2CCC2)CC1 | 67% |
| Cc1ccc(-n2c(SCc3ccccc3F)nc3[nH]ncc3c2=O)cc1C | 80% |
| Cc1ccc(C(=O)Nc2sc3c(c2C(=O)NCc2ccco2)CCC(C(C)(C)C)C3)cc1 (centres undefined) | 70% |
| Fc1cccc(Cl)c1CNc1n[nH]c(-c2ccco2)n1 | 83% |
| CCc1ccc(-c2nc3cc(NC(=O)c4cc5ccccc5cc4OC)ccc3o2)cc1 | 14% (active) |
| O=C(Nc1ccc(C(=O)N2CCN(c3ccc(Cl)cc3)CC2)cc1)c1nsc2ccccc12 | 81% |
| Cc1cccc(Cn2cccc2CNS(=O)(=O)c2ccccc2F)c1 | -4% (active) |
| CCc1ccc2oc(-c3cc(NC(=O)c4cccs4)ccc3Cl)nc2c1 | 12% |
| Cc1ccccc1-c1nc(CS(=O)(=O)CC(=O)NCCCc2ccccc2)c(C)o1 | 138% |
| CCN(C(=O)C1CCC(CNS(=O)(=O)c2cccc3nsnc23)CC1)c1ccccc1 (centres undefined) | 76% |
| Cc1ccc(NC(=O)CCNS(=O)(=O)c2ccc3c(c2)CCCC(=O)N3)cc1 | 73% |
| COc1ccc(N2CCN(c3ncnc4c3nnn4C)CC2)cc1 | -2% (active) |
| O=C(NCc1ccccc1)C(=O)NCC(c1ccco1)S(=O)(=O)c1cccs1 (centres undefined) | 70% |
| Cc1cccc(N2CCN(c3ccc4cc(S(=O)(=O)N5CCC(C)CC5)ccc4n3)CC2C)c1 (centres undefined) | 129% |

| Structure (SMILES) | survival |
| --- | --- |
| COC(=O)c1scc(-c2ccccc2)c1S(=O)(=O)Nc1cccc(C)c1C | 100% |
| CN1CCN(c2ncc3c(n2)CCN(Cc2cc(Br)cs2)C3)CC1 | 129% |
| Fc1ccc(C(NCCc2ccc(Cl)cc2)c2nnc(-c3ccccc3)o2)c(Cl)c1 (centres undefined) | 3% (active) |
| CCOc1ccccc1NC(=O)Cn1c(=O)ccc2cc(S(=O)(=O)N3CCCC3)ccc21 | -3% (active) |
| CCCc1ccc(OC(C)c2nc(-c3ccc(-n4cccc4)cc3)no2)cc1 (centres undefined) | 56% |
| COc1ccccc1NC(=O)CSc1nc(-c2ccccc2F)nc2cc(=O)[nH]n12 | 73% |
| CCOC(=O)c1cnc2c(ccc3ccccc32)c1Nc1cccc(OC)c1 | 68% |
| CCOC(=O)c1c(C)oc2c1c(O)c(N=O)c1ccccc12 | 7% (active) |
| Cc1ccc(Sc2c(C)nn(-c3ccccc3)c2OC(=O)CC(C)C)cc1 | 45% |
| CCOc1ccc(CNC(=O)c2cc3c(=O)n(C)c4ccccc4c3s2)cc1 | 84% |
| O=C(CN1C(=O)S/C(=C\c2ccco2)C1=O)CN1C(=O)S/C(=C\c2ccco2)C1=O | 113% |
| CCc1ccccc1NC(=O)Cn1nc(C(F)(F)F)c2c1CCCC2 | 84% |
| COc1ccc(-c2cn3nc(SCC(=O)Nc4cc(C)cc(C)c4)ccc3n2)cc1 | 68% |
| CCOc1ccc(NC(=O)CSc2ncc3c(n2)-c2cc(Cl)ccc2N(C)S3(=O)=O)cc1 | -3% (active) |
| Cc1nn2c(=O)cc(COC(=O)c3ccccc3NC(=O)C(C)C)nc2s1 | 74% |
| COC(=O)c1cccc(S(=O)(=O)N2CCC(NC(=O)Nc3cccc(F)c3)CC2)c1 | 110% |
| Cc1nn(CC(=O)Nc2ccc(C(C)C)cc2)c(=O)c2c(C)n(-c3ccc(Cl)cc3)nc12 | 90% |
| Cc1ccc(CSc2nc3ccsc3c(=O)n2CCC(C)C)cc1 | -6% (active) |
| CCCOC(=O)c1ccc(Cn2nnc3sc4c(c3c2=O)CCC(C)C4)cc1 (centres undefined) | 77% |
| CCc1ccccc1N1CC(c2nc3ccccc3n2CCOc2ccc(Cl)c(C)c2)CC1=O (centres undefined) | 2% (active) |
| c1ccc(C(c2cccs2)c2c[nH]c3ccccc23)cc1 (centres undefined) | 17% |
| Cc1nn(C)c(C)c1CCNC(=O)Nc1cccc(Cl)c1C | 63% |

Source: PubChem BioAssay AID463173 (ICCB-Longwood Screening Facility, Harvard Medical School, 2010)
